NOMO-1 viab – STK33 inhibitor candidate reducing NOMO-1 cell viability; inhibition, % (no concentration beside the values); 37,000 compounds, 7.5% hits; NOMO-1 AML viability, CellTiter-Glo luminescence, 72 h; AID 2330; in the data active = inhibition above about 80%; inconclusive = no clear call, values can overlap the other calls
PD-1 reverse act – reversal of PD-1 mediated T-cell inhibition | primary human CD4 T cells, PD-L1 beads, CellTiter-Glo 96 h | activation, % (test concentration not listed) | 29,000 tested, under 10 active; call rule not given here;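 note: 0% = median vehicle wells and 100% = positive control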
STK33 kin inh – inhibitors of human STK33 kinase. AID 2322. ADP-Glo luminescence, MBP substrate. inhibition, % at 12.5 µM. Q9BYT3. 27,000 compounds, 0.44% hits; in the data active = inhibition above about 20%; inconclusive = no clear call, values can overlap the other calls
Target sequence (Q9BYT3 whole entry, looked up): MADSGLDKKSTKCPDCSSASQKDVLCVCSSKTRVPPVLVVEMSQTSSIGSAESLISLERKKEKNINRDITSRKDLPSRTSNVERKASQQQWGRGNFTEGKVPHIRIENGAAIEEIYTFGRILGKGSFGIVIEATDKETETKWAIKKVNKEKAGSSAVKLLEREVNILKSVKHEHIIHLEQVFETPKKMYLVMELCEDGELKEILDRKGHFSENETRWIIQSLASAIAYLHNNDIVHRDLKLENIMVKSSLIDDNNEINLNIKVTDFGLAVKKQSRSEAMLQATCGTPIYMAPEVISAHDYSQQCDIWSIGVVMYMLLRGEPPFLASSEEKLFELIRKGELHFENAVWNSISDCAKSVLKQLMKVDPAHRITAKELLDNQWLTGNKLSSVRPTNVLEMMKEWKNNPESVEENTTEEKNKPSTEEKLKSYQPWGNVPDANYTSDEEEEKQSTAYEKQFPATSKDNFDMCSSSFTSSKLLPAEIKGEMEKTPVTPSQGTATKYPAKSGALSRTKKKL
The depositor's hits bear a star; ? = inconclusive; . = no result given. Only a selection was taken, and hits are over-represented in it overall.

SMILES | NOMO-1 viab | PD-1 reverse act | STK33 kin inh
CCOc1ccc(-n2c(SCC(=O)Nc3ccc(Cl)cc3)nc3ccccc3c2=O)cc1 | 53.5 | . | 9.4
O=c1c2ccccc2n(Cc2ccc(Cl)cc2)c(=O)n1Cc1ccc(Cl)cc1 | 36.7 | 0.2 | .
COc1ccc(NC(=O)CN(C)S(=O)(=O)c2ccc(Br)cc2)c([N+](=O)[O-])c1 | -31.3 | . | -2.5
C[C@@H]1CN([C@H](C)CO)C(=O)Cc2cc(NC(=O)Nc3ccc4c(c3)OCO4)ccc2O[C@@H]1CN(C)Cc1ccc(C(F)(F)F)cc1 | 81.0* | -2.9 | 0.1
O=C(CCN1CCCCC1)Nc1ccc(Cl)cc1 | -16.3 | -0.2 | .
C[C@@H]1CN([C@@H](C)CO)C(=O)c2cc(NC(=O)Nc3ccccc3)ccc2O[C@H]1CN(C)Cc1ccc(C(F)(F)F)cc1 | 79.1 | 0.8 | .
CC(C)C[C@](CC(=O)OCc1ccc(O[C@@H]2O[C@H](CO)[C@@H](O)[C@H](O)[C@H]2O)cc1)(O[C@@H]1O[C@H](CO)[C@@H](O)[C@H](O)[C@H]1O)C(=O)OCc1ccc(O[C@@H]2O[C@H](CO)[C@@H](O)[C@H](O)[C@H]2O)cc1 | 94.9* | 0.1 | -0.9
CC12CC3(C)CC(C)(C1)CC(C(=O)NC(=S)NC(C)(C)C)(C2)C3 | 35.0 | -0.1 | .
C=C1C(=O)O[C@H]2C[C@H](C)[C@@H]3CC(=O)C(C)=C3C[C@H]12 | 116.8* | -8.9 | 1.1
C[C@@H]1CCCCO[C@@H](CN(C)CC2CCCCC2)[C@@H](C)CN([C@H](C)CO)C(=O)c2cc(NS(=O)(=O)c3ccc(Cl)cc3)ccc2O1 | 96.8* | -11.6 | 1.4
O=C(Oc1cc(=O)oc2c1c(=O)n1c3c(cccc23)CC1)c1ccccc1 | 139.9* | -1.1 | .
CC(C)Sc1nc2sc3c(c2c2nnc(SCC(=O)c4ccccc4)n12)CCCC3 | . | . | 1.6
O=S(=O)(Nc1nc2ccccc2nc1NCCc1ccccc1)c1ccc(Cl)cc1 | 18.3 | 0.9 | .
CC(C)(C)C1CCc2c(sc(NC(=O)CSc3nnnn3-c3ccccc3)c2C#N)C1 (stereo unspecified) | 11.9 | -2.6 | -1.4
C[C@H](CO)N1C[C@H](C)[C@H](CN(C)C(=O)Nc2ccc(C(F)(F)F)cc2)Oc2c(NC(=O)C3CCCCC3)cccc2C1=O | 94.9* | -4.0 | .
C=C1C(=O)O[C@@H]2/C=C(\CO)CCC/C(C)=C/[C@H](O)C12 (stereo partly specified) | 116.1* | -5.5 | -3.2
O=C(CCCN1C(=O)c2ccccc2C1=O)Nc1ccc(Cl)c(Cl)c1 | -3.6 | 0.7 | -2.0
CCOc1ccccc1-c1nnc(SCC(=O)Nc2ccc(I)cc2)o1 | 119.3* | -3.1 | -1.0
C=CCNC(=O)CSc1nccc(-c2sc3sc(Br)c(C)c3c2C)n1 | 109.6* | -0.6 | 12.1
O=C(CSc1ccccn1)Nc1c(C(=O)c2ccc(F)cc2)oc2ccccc12 | 11.5 | . | 3.4
C[C@@H]1CN([C@H](C)CO)C(=O)Cc2cc(NC(=O)NC3CCCCC3)ccc2O[C@@H]1CN(C)Cc1ccncc1 | 10.1 | -1.0 | .
CCCc1cc(=O)[nH]c(Nc2nc(C)c3cc(OC)ccc3n2)n1 | 10.6 | 0.9 | -7.2
N#CC1=C(N)N2CCSC2=NC1(C(F)(F)F)C(F)(F)F | -13.9 | -0.6 | .
C[C@H]1CN([C@@H](C)CO)C(=O)c2cccc(NC(=O)Nc3ccc4c(c3)OCO4)c2O[C@@H]1CN(C)Cc1ccc(C(=O)O)cc1 | 25.4 | . | .
O/N=C/c1ccc(-c2cc(C(F)(F)F)cc(C(F)(F)F)c2)o1 | 18.1 | -0.9 | .
SMILES | NOMO-1 viab | PD-1 reverse act | STK33 kin inh
COc1ccc(NC(=O)c2ccccc2NC(=O)COc2ccc(Cl)cc2)cc1 | 10.2 | . | 16.1
Cc1cc(C)nc(N(C#N)CC(=O)N2c3ccccc3CCc3ccccc32)n1 | 11.7 | 0.3 | -1.4
C[C@H](CO)N1C[C@H](C)[C@H](CN(C)C(=O)Nc2ccc(C(F)(F)F)cc2)Oc2c(NC(=O)Nc3ccc(C(F)(F)F)cc3)cccc2C1=O | ? | -7.7 | .
Cc1cc(C)c(C#N)c(SCC(O)CNc2ccc(Cl)cc2)n1 (stereo unspecified) | 27.1 | 0.7 | -5.3
Cc1ccc(NC(=O)COc2ccc3ccccc3c2Br)c([N+](=O)[O-])c1 | -1.9 | 2.0 | -3.2
O=C(O)CCC(NC(=O)c1ccc(I)cc1)C(=O)O (stereo unspecified) | . | . | 3.5
COc1cccc(-c2cc(NCc3ccc4c(c3)OCO4)nc(N)n2)c1 | 94.6* | -24.5 | 0.9
Cc1ccc(S(=O)(=O)N(C)C[C@H]2Oc3c(NC(=O)Nc4ccc(C(F)(F)F)cc4)cccc3C(=O)N([C@H](C)CO)C[C@@H]2C)cc1 | 59.4 | . | .
Cc1ccc([N+](=O)[O-])cc1NC(=O)Cn1cnc2ccccc2c1=O | -8.5 | . | 2.1
N#Cc1ccc(-c2ccc(OC(=O)CS(=O)c3ccc(C(F)(F)F)cc3[N+](=O)[O-])cc2)cc1 (stereo unspecified) | 129.3* | -11.5 | 1.5
CC(=O)OC[C@]12[C@H](OC(C)=O)[C@H](OC(C)=O)[C@@H]3[C@@H](OC(C)=O)[C@@]14O[C@@]3(C)COC(=O)c1cnccc1CC[C@H](C)C(=O)O[C@@]4(C)[C@@H](O)[C@H](O)[C@@H]2OC(C)=O | 118.6* | -2.6 | 0.6
COc1cccc(C(=O)NC(c2ccccc2OC)c2c(O)ccc3ccccc23)c1 (stereo unspecified) | 2.0 | 0.7 | -2.0
COc1cc2c(c(OC)c1OC)-c1ccc(OC)c(=O)cc1[C@@H](NC(C)=O)CC2 | 117.6* | . | 2.4
Cc1cc(Br)cc2c1N(C)C(=O)/C2=C1\SC(=Nc2ccc(F)cc2)NC1=O | 9.7 | 0.8 | .
COc1ccc([Si](C)(C)[C@@H]2[C@@H](CCO)O[C@]3(C(=O)N(Cc4ccc(N5CCOC5=O)cc4)c4ccccc43)[C@H]2C)cc1 | . | . | 20.2*
O=C(CN1C(=O)c2ccccc2S1(=O)=O)Nc1ccccc1-c1ccccc1 | 16.1 | . | -1.0
O=C1CC(Sc2nnc(-c3ccccc3O)o2)C(=O)N1c1ccccc1 (stereo unspecified) | 122.3* | -14.1 | -9.3
COc1ccc(S(=O)(=O)Nc2ccc3c(c2)CC(=O)N([C@@H](C)CO)C[C@H](C)[C@@H](CN(C)Cc2ccc(C(F)(F)F)cc2)O3)cc1 | 112.5* | -0.4 | 7.0
N#CC1(NC(=O)c2cc3ccccc3oc2=O)CCCCC1 | 45.6 | 0.3 | .
O=C(Nc1nc(-c2ccccc2)cs1)C12CC3CC(CC(C3)C1)C2 | 108.3* | -0.1 | .
COc1ccc(OC)c(NC(=O)CSc2nnc(-c3ccccc3)n2-c2ccccc2)c1 | 18.1 | -1.8 | 6.1
Cc1ccc(S(=O)(=O)N(C)C[C@@H]2Oc3ccc(NC(=O)C4CC4)cc3CC(=O)N([C@@H](C)CO)C[C@@H]2C)cc1 | 84.5* | 0.1 | -0.6
Cc1ccc2cc(S(=O)(=O)NCc3ccco3)ccc2c1 | 4.1 | -5.2 | 14.9
CCCOc1ccc(C2C(C(=O)Nc3ccccc3OC)=C(C)Nc3ncnn32)cc1OC (stereo unspecified) | 20.0 | -5.0 | 4.5
COC(=O)Nc1nc2ccc(SC(C)C)cc2[nH]1 | 118.1* | . | -8.9
C[C@H](CO)N1C[C@H](C)[C@H](CN(C)Cc2ccc(C(=O)Nc3ccccc3N)cc2)Oc2ccc(NC(=O)Cc3cn(C)c4ccccc34)cc2C1=O | 102.3* | -1.9 | .
COc1ccc(S(=O)(=O)N[C@H]2CCN(Cc3cccc(OCCO)c3)C2)cc1 | . | . | -0.3
